Reference: PubChem BioAssay AID1159580 (chemical genetic matrix, 2015)
The whole screen tested about 5,500 compounds, of which about 2,000 (36%) were called active. Not shown: some 18% with an inconclusive outcome. Rule as the data show it: active = normalized growth mostly below about 0.91 (no sharp cut-off); inconclusive = no clear call, values can overlap the other calls; inactive = mostly above about 0.92. The list shows a part of the results.

Test: chemical genetic growth profiling, strain panel (AID 1159580);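 also: tested at 20 µM; growth read once vehicle control cultures reached saturation at 30 °C; 1 = growth at the plate median or of vehicle wells; lower values mean less growth of the strain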
Details: S. cerevisiae deletion strains, growth OD
[1] = locus YHR030C, strain SLT2, stronger effect = lower value
[2] = locus YAL013W, strain DEP1, stronger effect = lower value
[3] = locus YGR078C, strain PAC10, stronger effect = lower value
[4] = locus YJR075W, strain HOC1, stronger effect = lower value
[5] = locus YMR307W, strain GAS1, stronger effect = lower value

Measured: normalized growth

OC[C@H]1O[C@H](OCCCc2ccc(O)cc2)[C@H](O)[C@@H](O)[C@@H]1O
inactive: [1] 0.97 | locus YHR079C, strain IRE1, stronger effect = lower value 0.993 | locus YJL095W, strain BCK1, stronger effect = lower value 1 | locus YJR066W, strain TOR1, stronger effect = lower value 0.93 | locus YLR113W, strain HOG1, stronger effect = lower value 0.979 | locus YNL183C, strain NPR1, stronger effect = lower value 0.933 | locus YOR231W, strain MKK1, stronger effect = lower value 0.975 | locus YPL256C, strain CLN2, stronger effect = lower value 0.968

CN1C[C@@H](CS(=O)(=O)N(C)C)C[C@@H]2c3cccc4c3c(cn4C)C[C@H]21
inactive: [2] 1 | locus YAL040C, strain CLN3, stronger effect = lower value 1.01 | locus YCL061C, strain MRC1 (second series), stronger effect = lower value 1 | locus YDR363W, strain ESC2, stronger effect = lower value 1.01 | locus YER002W, strain NOP16, stronger effect = lower value 1.01 | [3] 1.01 | [4] 1 | [5] 1.03 | locus YNL175C, strain NOP13, stronger effect = lower value 1.01 | locus YNL197C, strain WHI3, stronger effect = lower value 1.02 | locus YNL224C, strain SQS1, stronger effect = lower value 1.01 | locus YOR083W, strain WHI5 (second series), stronger effect = lower value 1.03

Cc1c(C)c(C)c(CO)c(C)c1C
inactive: [2] 0.988 | locus YBR229C, strain ROT2, stronger effect = lower value 1.01 | locus YDL101C, strain DUN1, stronger effect = lower value 1.01 | locus YDR150W, strain NUM1, stronger effect = lower value 0.981 | locus YEL061C, strain CIN8, stronger effect = lower value 0.996 | [3] 0.998 | [1] 1.06 | locus YHR087W, strain rtc3, stronger effect = lower value 1.01 | locus YJL187C, strain SWE1, stronger effect = lower value 1 | locus YJR043C, strain POL32, stronger effect = lower value 1 | [4] 1.04 | locus YLR039C, strain RIC1, stronger effect = lower value 0.98 | locus YLR058C, strain SHM2 (second series), stronger effect = lower value 1.02 | locus YLR085C, strain ARP6, stronger effect = lower value 1.06 | locus YLR262C, strain YPT6, stronger effect = lower value 0.955 | locus YML094W, strain GIM5, stronger effect = lower value 0.996 | locus YMR219W, strain ESC1, stronger effect = lower value 1.01 | locus YMR263W, strain SAP30, stronger effect = lower value 0.993 | [5] 1.03 | locus YNL153C, strain GIM3, stronger effect = lower value 0.97 | locus YNL298W, strain CLA4 (second series), stronger effect = lower value 1.04 | locus YNL322C, strain KRE1, stronger effect = lower value 1.01 | locus YNR030W, strain Alg12, stronger effect = lower value 1 | locus YPL055C, strain LGE1, stronger effect = lower value 0.997 | locus YPL241C, strain CIN2, stronger effect = lower value 0.989 | locus YPR135W, strain CTF4, stronger effect = lower value 1
